According to the supplement of paper PMC11219838:
Unmarked numbers belong to inactive results.

Each molecule was assayed on Caenorhabditis elegans L1 (N2) (assay: survival and reproduction score of C. elegans L1 (0: 0-10 living worms, 1: 11-20, 2: 21-50, 3: >50, 4: overgrown) (score 0-4); higher = more worms, less nematicidal, active = 1 or less; extreme values may be limits of the assay). Settings: 60 µM; 6 days; temperature: 20 °C.
Summary of the method: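 Synchronized C. elegans N2 L1s (about 20 per well) were grown in 96-well plates in liquid NGM with E. coli HB101 and compound at 60 µM final (0.6% v/v DMSO), shaken sealed at 200 rpm and 20 °C for 6 days. The ordinal score for survival and reproduction counted living worms per well under a dissection microscope. The scale ran 0 (0–10 worms) to 4 (overgrown, starved), averaged over two biological replicates.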

Row | Structure (SMILES) | survival and reproduction score
1 | COC(=O)c1ccc(CSc2nnc(-c3ccncc3)o2)cc1 | 4
2 | Cc1ccc(-c2nnc(SCc3c(C)cc(C)cc3C)o2)cc1 | 4
3 | O=C(CSc1nnc(-c2cccc3ccccc23)o1)c1ccc(F)cc1 | 4
4 | CCCc1nnc(SCc2nnc(-c3ccccc3)o2)o1 | 4
5 | N#Cc1ccc(CSc2nnc(-c3ccncc3)o2)cc1 | 4
6 | N#Cc1ccccc1NC(=O)CSc1nnc(-c2ccccc2)o1 | 4
7 | Cc1ccc(SCc2nc(-c3ccc(C)cc3)no2)cc1 | 4
8 | Cc1cccc(-c2nc(-c3ccc4c(c3)OCO4)no2)c1 | 4
9 | Cc1ccc(-c2noc(C3CCCCC3)n2)cc1 | 0 (active)
10 | FC(F)(F)c1cccc(-c2noc(-c3ccc4c(c3)OCO4)n2)c1 | 4
11 | COc1ccc(-c2noc(COc3ccc(C)c(C)c3)n2)cc1 | 4
12 | Cc1cc(Cl)ccc1OCc1nc(-c2ccc(F)cc2)no1 | 4
13 | Cc1cc(OCc2nc(-c3ccncc3)no2)c(C)cc1Br | 4
14 | COc1ccc(-c2noc(CSc3nc(C)cc(C)n3)n2)cc1 | 4
15 | CCN(Cc1ccccc1)C(=O)c1ccccc1-c1nc(-c2cccc(C)c2)no1 | 4
16 | O=C(CSc1nnc(-c2ccccc2Cl)o1)Nc1ccc(Br)cn1 | 4
17 | Clc1cccc(OCc2nc(-c3ccncc3)no2)c1 | 3.5
18 | Cc1ccccc1CSc1nnc(-c2ccncc2)o1 | 4
19 | Cc1ccc(-c2nc(-c3ccc(C(F)(F)F)cc3)no2)cc1 | 0 (active)
